# Screening results deposited in PubChem by several laboratories.
# Compounds with a hit are over-represented: about 1.8% of the library has one in this group of screens.
# NALP1 yeast inh – NALP1 inflammasome inhibitors in reconstituted yeast, colorimetric, S. cerevisiae, triplicate retest; S. cerevisiae NALP1/ASC/caspase-1 growth, X-gal OD620, 72 h; inhibition, % at 10 µM; actives 0.61% (n = 280,000); AID 2071, 2009; in the data active = inhibition mostly above about 24%, no sharp cut-off; inactive = mostly below about 32%
# PolyA inhibitor – polyadenylation inhibitors in yeast reporter cells, primary screen, luminescence, S. cerevisiae; activity score, % at 12 µM; S. cerevisiae SKY197-pL101 polyadenylation reporter, beta-gal luminescence; efflux-impaired pdr1/pdr3 knockout yeast; score 100 = 6 SD above DMSO; actives 0.02% (n = 300,000);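 active = lowest replicate activity score at least 50, where 100 means six control SD above control mean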;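 note: yeast exposed to compound for 9 h at 30 °C; higher score means more reporter readthrough which indicates perturbed polyadenylation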
# NALP3 yeast inh – NALP3 inflammasome inhibitors in reconstituted yeast, primary screen, luminescence, uHTS; AID 2825, 2010; inhibition, % at 10 µM; Yeast reconstituted NLRP3/ASC/caspase-1, beta-gal luminescence, 24 h; actives 0.39% (n = 330,000);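 active = inhibition of 50% or more; inactive = inhibition below 50%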;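 note: plate controls were induced DMSO wells for no effect and uninduced yeast grown without galactose for full effect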
# Mot1-301 SUMO – yeast Mot1-301 growth rescue at high temperature, primary screen, SUMOylation pathway inhibitor project, S. cerevisiae, ATP luminescence, 38.5C; S. cerevisiae Mot1-301 growth rescue; percent above DMSO median, 100 means doubled; growth rescue, % at 18.8 µM; actives 1% (n = 320,000);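 active = every valid replicate shows activation above 250% relative to neutral control wells; inactive = the rest, any valid replicate at or below 250%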;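 note: OY570 slx delta 5 strain wells were the positive control but not used for scaling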
# Mot1 SUMO dose – growth restoration of Mot1-301 yeast on galactose, dose response, SUMO pathway inhibitor project, whole organism, S. cerevisiae, ATP luminescence, cherry-picked samples. growth activity, percent, % at 42 µM. 2,300 tested, under 10 active. shares compounds with Mot1-301 SUMO. AID 493004, 2010. S. cerevisiae Mot1-301 galactose growth, 24 h; -100 = growth of slx-deleted rescue strain;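 active = Signal drops as the depositor expects, and the fitted half-maximal dose is no more than ten times the top valid tested dose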;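 note: more negative values mean stronger growth rescue toward the control strain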
# * = called active by the depositor; i = inactive; ? = inconclusive; . = no result given; + = active, no number.
SMILES,NALP1 yeast inh,PolyA inhibitor,NALP3 yeast inh,Mot1-301 SUMO,Mot1 SUMO dose
COc1ccc(C)cc1NC(=O)C(NCC(O)c1ccccc1)c1ccccc1 (stereo unspecified),29,6,10,-14,.
O=C1CC(C(=O)N2CCCc3ccccc32)CN1c1ccc(F)cc1 (stereo unspecified),11,-14,6,-4,.
CSCC[C@@H](C(=O)NCCCCCCCCCCC(=O)N1CCNCC1)n1cc(CCO)nn1,.,.,20,-5,.
CCCCN1/C(=C/c2ccc3ccccc3[n+]2CC)Sc2ccccc21,10,-11,14,.,.
Cc1ccc(NS(=O)(=O)c2c(C)[nH]c(C)c2C(=O)N2CCCCC2)c(Cl)c1,19,-2,15,477*,0
CCN(C(=O)Cn1c(=O)oc2ccccc21)c1cccc(C)c1,20,6,-7,628*,0
COC(=O)[C@@H]1C[C@@H]2CC[C@@H](O)C[C@@H]2N1Cc1ccc(N2CCN(C)CC2)cc1,.,1,0,522*,0
CN(C)c1ccc(CNC(=O)c2cc(S(=O)(=O)N3CCCC3)cn2C)cc1,21,-4,17,-14,.
O=C(CSc1nc2ccc(Nc3nc(N4CCOCC4)nc(N4CCOCC4)n3)cc2s1)N1CCOCC1,31,5,8,382*,0
CC(=O)c1ccc(C(=O)N2CCCC(N3CCN(c4ccc(F)cc4)CC3)C2)s1 (stereo unspecified),8,16,5,508*,0
Cc1cccc(NS(=O)(=O)c2cccc(C(=O)NCC3(N4CCCCC4)CCCCC3)c2)c1,.,12,16,i,.
CCOc1ccc(NC(=O)CSc2nnc(Cc3csc(C)n3)o2)cc1,8,?,20,777*,0
OCC1(Cc2cccc(Cl)c2)CCCN(Cc2ccc(F)c(F)c2)C1 (stereo unspecified),15,-6,26,382*,-1
CCN(CC)CCCN(Cc1cc2cc(OC)ccc2[nH]c1=O)C(=O)Nc1ccccc1,.,20,1,12,.
Cc1nn(C)c(C)c1-c1c(C#N)c(N)nc2c1CCCCCC2,6,10,-6,+,0
NC(=S)N/N=C/c1ccccc1O,-7,14,11,-6,.
O=C(CCCCCn1c(=O)[nH]c2ccsc2c1=O)NCc1ccc(F)cc1,14,5,23,883*,0
Cc1ccc(-n2nc(C(=O)O)cc2-c2ccc(Cl)cc2)cc1,10,4,-4,19,.
N#Cc1cc([N+](=O)[O-])cnc1NCC(O)CO (stereo unspecified),0,-11,11,494*,0
COc1ccc(Cl)cc1S(=O)(=O)N1CCN=C1C,24,8,2,7,.
Cc1ccc(CN2CCN(Cc3cnc(C)s3)CC2CCO)o1 (stereo unspecified),16,31,20,3,.
COc1ccc2sc3ccccc3c(=O)c2c1,17,-53,24,-16,.
CCn1c(=O)c2c3c(sc2n2cnnc12)CCC3,2,-7,11,110,.
C=CCSc1nnc2c(n1)[nH]c1c(C)cccc12,22,-28,41,532*,-1
O=C(NNc1ccccc1)C(CCO)C(=O)NNc1ccccc1,21,-12,24,404*,0
SMILES,NALP1 yeast inh,PolyA inhibitor,NALP3 yeast inh,Mot1-301 SUMO,Mot1 SUMO dose
CCC(C)(C)NC(=O)C(c1ccc(C)cc1)N(CC1CCCO1)C(=O)CNC(=O)c1cccs1 (stereo unspecified),32,21,-5,688*,0
O=C(CC(c1ccccc1)c1ccccc1O)NCCN1CCOCC1 (stereo unspecified),35,-7,10,428*,1
CCOc1cc(CNCCSc2nnnn2C)cc(Br)c1OCc1ccccc1,21,-9,9,.,.
CCCc1cc(=O)oc2c3c(c4c(c12)OC(C)(C)C=C4)OC(C)C(C)C3O (stereo unspecified),-8,10,-9,779*,0
CCCSc1nnc(NC(=O)CSc2sc3c(O)cc(=O)[nH]c3c2C#N)s1,5,-5,8,754*,0
CCOC(=O)C1CCCN(C(=O)/C=C/c2ccc(Cl)cc2)C1 (stereo unspecified),-29,-4,2,420*,-1
O=C(N/N=C/C(Br)=C/c1ccccc1)c1cccnc1,-12,-18,5,500*,-2
COc1ccc(C(=O)NNC2CC(=O)N(Cc3ccccc3)C2=O)cc1OC (stereo unspecified),.,21,-9,0,.
CCOc1ccc(C(=O)Nc2ccc(N3CCN(C)CC3)cc2)cc1[N+](=O)[O-],18,1,12,690*,1
Brc1ccccc1OCCN1CCCC1,.,-7,13,-14,.
COc1ccc(CN(C)S(=O)(=O)c2nnc(NC(=O)c3ccc(C)cc3)s2)cc1OC,36,11,-1,466*,0
Cc1c(C(=O)Nc2cccc(S(=O)(=O)N3CCCC3)c2)oc2ccccc12,.,2,-32,2,.
COc1cccc(-n2nnc3c(=O)n(CC(=O)N4CCCc5ccccc54)cnc32)c1,11,2,8,+,0
Cc1cc(C)cc(-c2nc(-c3ccncc3)no2)c1,-15,14,8,7,.
CCCn1c(SCC(=O)NC2CCCCC2)nnc1-c1ccncc1,-2,22,2,-3,.
O=C1C2C(c3ccccc3)CC=CC2[C@H](c2ccc3ccccc3c2)N1Cc1ccccc1 (stereo partly specified),10,4,6,508*,-1
Cc1cccc([C@@H]2[C@@H]3C(=O)N(Cc4ccccc4)C(=O)[C@@H]3[C@]3(Cc4ccccc4)C(=O)N(c4cccc(Cl)c4)C(=O)N23)c1,.,14,-3,28,.
Cc1ccc(S(=O)(=O)NNC(=O)c2cc3cc4ccccc4nc3s2)cc1,23,13,12,553*,-1
Cc1cccn2c(=O)c3cc(C(=O)NCCc4ccccc4)sc3nc12,18,13,14,798*,0
O=C(O)CSc1ncnc2sc(-c3ccccc3)cc12,-4,7,4,525*,0
O=C(c1ccc(-c2nc3ccccc3s2)s1)N1CCOCC1,25,-5,13,-49,.
CCCCNCc1cc2ccccc2o1,-8,-12,-8,-1,.
CCOC(=O)N1CCN(S(=O)(=O)N2CCCC(C(=O)NCc3ccc(OC)cc3OC)C2)CC1 (stereo unspecified),18,-4,5,2,.
COc1ccccc1N(CC(=O)NCC1CCCO1)C(=O)CCC(=O)Nc1cc(C)on1 (stereo unspecified),4,-2,2,752*,0
Cc1ccccc1NS(=O)(=O)c1nnc(NC(=O)C(C)C)s1,12,5,11,0,.
CC(=O)Nc1ccc2nc(NC(=O)c3ccc([N+](=O)[O-])s3)sc2c1,-8,-10,18,214,.
